# Screens (PubChem)
# A549 tox-1 – kills or reduces viability of A549 cells in Nrf2 counter-screen. A549 ARE-Fluc cells, CellTiter-Fluor viability, 18-24 h. Potency, µM (doses to about 46 µM), for the others: at the top dose activity change, negative = cytotoxicity, hits mostly inhibitors. 0.16% of 390,000 active. AID 504648; also: % is scaled to controls: 0 for no effect and ±100 for the full control effect
#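 A549 ARE-Fluc cells in 5% FBS OPTI-MEM, 5000 cells/well, rested 2 h then exposed to compounds in concentration-response for 18-24 h at 37 °C. Viability by CellTiter-Fluor fluorescence (Ex 405/Em 525) after 30 min; luciferase luminescence (BugLite, 15 min, RT) read afterwards.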
# TGFb SMAD3 inh – TGF-b pathway inhibition; HepG2 CAGA-GFP TGF-b/SMAD3 reporter, GFP fluorescence, 18 h; TGF-beta stimulated, 500 pg/mL final; Potency, µM (titrated, usually from 46.1 µM), without a hit: top-dose activity, negative = inhibition, most hits filed as inhibitors; 1.2% of 410,000 active; AID 588855; also: % is scaled to controls: 0 for no effect and ±100 for the full control effect; nearly all actives have a fitted effect of over 65% in size
#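 GFP signal (ex488/em500-530) from TGF-beta-stimulated HEPG2 CAGA-GFP cells, 500 pg/mL final, 18 h at 37 degrees C in DMEM plus 1% FBS, normalized to unstimulated and DMSO-stimulated controls.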
# S2 tox – cell viability loss in ATXN counter-screen; S2 cells (HEK-293 line with an ATXN2-luciferase reporter) viability, CellTiter-Fluor protease fluorescence, 24 h; Potency, µM (series often up to 56.7 µM), hits mostly cytotoxic; 0.49% of 400,000 active; AID 651635; also: nearly all actives have a fitted effect of over 40% in size
# ATXN2 expr inh – inhibitors of ATXN2 expression. HEK-293 ATXN2-luciferase reporter, luminescence, 24 h. Potency, µM (doses to about 57 µM), without a hit: top-dose activity change, negative = inhibition, most hits filed as inhibitors. 0.72% of 360,000 active. AID 1745845; also: % is scaled to controls: 0 for no effect and ±100 for the full control effect; nearly all actives have a fitted effect of over 55% in size
#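 qHTS (up to 57 uM final) was run with 24 h compound exposure of reporter cells at 37 °C. Each well was multiplexed: SteadyGlo luminescence measured ATXN2-luciferase expression after a fluorogenic Gly-Phe-AFC viability readout (25 uM final).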
# Nrf2 inh – Nrf2 pathway inhibition; Potency, µM (doses to about 46 µM), for inactives: at the highest dose activity change, negative = inhibition, hits mostly inhibitors; A549 ARE-Fluc reporter, luciferase luminescence, 18-24 h; AID 504444; 2.1% of 360,000 active; also: % is scaled to controls: 0 for no effect and ±100 for the full control effect; nearly all actives have a fitted effect of over 60% in size
#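 In this cell-based qHTS, ARE-driven firefly luciferase in A549 cells reports Nrf2 activity; the luminescent signal after BugLite lysis is the measured value, with a prior CellTiter-Fluor read for cell health.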
# HepG2 viability – HepG2 cytotoxicity, counter-screen for TGF-b inhibitors; HepG2 CAGA-GFP viability, ATP luminescence, 18 h; Potency, µM (series often up to 46.1 µM), for the others: at the highest dose activity change, negative = cytotoxicity, actives largely listed as cytotoxic; 0.76% of 410,000 active
#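 CellTiter-Glo luminescence gave cytotoxicity after 18 hours at 37 degrees C. The cells were HepG2 CAGA-GFP in 1% FBS DMEM, stimulated with 500 pg/mL TGF-beta after compound addition. %Activity was normalised to no-cell wells (complete cell-killing) and DMSO (no toxicity), and curves were fitted and classified.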
# FLuc enzyme inh – counter-screen for Nrf2 inhibitors: firefly luciferase enzyme inhibition; purified firefly luciferase, luminescence inhibition; Potency, µM (doses to about 57.5 µM), for the others: at the highest dose activity change, negative = inhibition, actives largely listed as inhibitors; shares compounds with Nrf2 inh; 4% of 1,400 active; also: % is scaled to controls: 0 for no effect and ±100 for the full control effect; nearly all actives have a fitted effect of over 65% in size
# Target sequence (P08659 whole entry, looked up): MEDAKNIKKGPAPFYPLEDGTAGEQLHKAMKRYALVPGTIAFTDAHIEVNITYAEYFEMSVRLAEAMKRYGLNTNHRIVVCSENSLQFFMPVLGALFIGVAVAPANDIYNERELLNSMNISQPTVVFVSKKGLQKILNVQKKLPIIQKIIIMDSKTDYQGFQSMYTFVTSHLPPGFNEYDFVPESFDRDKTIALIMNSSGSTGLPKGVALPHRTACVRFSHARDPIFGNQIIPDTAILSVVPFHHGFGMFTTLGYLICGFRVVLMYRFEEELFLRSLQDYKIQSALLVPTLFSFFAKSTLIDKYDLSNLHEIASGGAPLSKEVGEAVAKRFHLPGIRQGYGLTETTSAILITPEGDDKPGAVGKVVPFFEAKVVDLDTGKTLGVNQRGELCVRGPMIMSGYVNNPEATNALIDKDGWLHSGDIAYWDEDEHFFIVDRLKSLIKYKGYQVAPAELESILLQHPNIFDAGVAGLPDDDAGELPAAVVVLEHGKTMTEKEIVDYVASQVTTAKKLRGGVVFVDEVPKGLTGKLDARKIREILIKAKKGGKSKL
# A549 tox-2 – A549 cytotoxicity, Nrf2 inhibitor counterscreen | shares compounds with Nrf2 inh | A549 ARE-Fluc cells, cytotoxicity counterscreen | Potency, µM (top dose mostly 46.1 µM), for inactives: at the top dose activity change, negative = cytotoxicity, actives largely listed as inhibitors | 2% of 1,400 active | AID 720523;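 also: cells exposed to compounds for 18 to 24 hours; % is scaled to controls: 0 for no effect and ±100 for the full control effect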
# Nrf2 ARE inh – confirmation of Nrf2 inhibitors in A549 ARE reporter cells; shares compounds with Nrf2 inh; AID 720524; A549 ARE-firefly luciferase reporter, luminescence; 74% of 1,400 active; Potency, µM (top dose mostly 46.1 µM), inactives show top-dose activity change, negative = inhibition, most hits filed as inhibitors; also: % is scaled to controls: 0 for no effect and ±100 for the full control effect; nearly all actives have a fitted effect of over 65% in size
# Numbers without * were called inactive; i = inactive; ? = inconclusive; . = no result given; ! = not active in a repeat; [ ] = dose if it differs, or a comment. Sampled rows, rich in hits. Any-hit rate of the full collection: about 3.8%. Calls follow the shape of the dose curve; as a rule, active = well fitted curve in the direction sought with a large enough effect; inconclusive = small, poorly fitted or top-dose-only effect, or another doubt; inactive = no such curve, though single readings can be large; an effect the other way counts as inactive or inconclusive. Potency is read from the fitted curve at half-maximal effect.
SMILES,A549 tox-1,TGFb SMAD3 inh,S2 tox,ATXN2 expr inh,Nrf2 inh,HepG2 viability,FLuc enzyme inh,A549 tox-2,Nrf2 ARE inh
CC(C)n1c(CN(C)Cc2ccccc2)nc2c1c(=O)n(C)c(=O)n2C,-17%,0%,?,?,0.46µM*,-24%,2%,-3%,4.1µM*
CCC/C=N/Nc1nc2ccccc2s1,1%,-11%,.,14%,?,-38%,.,.,.
COc1ccc(-c2ocnc2C(=O)NCc2nn(-c3ccccc3)nc2C)cc1,4%,?,i,.,2.9µM*,-35%,-2%,-6%,5.8µM*
NC(=O)c1cc([N+](=O)[O-])ccc1NCc1ccc(F)cc1,-7%,-6%,?,3%,8%,2%,.,.,.
COc1cc2ncnc(NCc3cccs3)c2cc1OC,-7%,3%,i,29%,-4%,1%,.,.,.
C[C@]12c3[nH]c4ccc(Cl)cc4c3CCN1C(=O)[C@@H](CC(=O)NCc1ccco1)C[C@@H]2C(=O)N1CCCCC1,-10%,?,?,-39%,?,-14%,.,.,.
O=c1[nH]c(=O)n(Cc2ccco2)c2c1C(C(F)(F)F)(C(F)(F)F)N=C(c1ccc(F)cc1)N2,-29%,?,?,?,4.1µM*,-29%,3%,-23%,2.9µM*
Cc1nn(CC(=O)Nc2cccc(C(F)(F)F)c2)c(=O)c2nn(-c3ccccc3)c(C)c12,-5%,1%,i,3%,13%,-10%,.,.,.
CC(=O)Nc1ccc(NC(=O)Cc2ccc(-c3ccccc3)cc2)cc1,-9%,14%,i,.,1%,22%,.,.,.
CCOc1ccc(-c2cn3c(n2)sc2cc(C(=O)NCCc4ccc(OC)c(OC)c4)ccc23)cc1,1%,-19%,.,.,?,-42%,.,.,.
O=S(=O)(c1ccc(Cl)cc1)c1nc(-c2cccs2)oc1SCc1ccc(F)cc1,1%,6%,i,10%,-13%[9.27 µM],-1%,.,.,.
CC1(C)CC2CC(C)(CN2C(=O)COC(=O)c2ccccc2C(F)(F)F)C1 (centres undefined),-14%,0%,i,.,3.7µM*,-30%,0%,-1%,-24%
Cc1ccc(C)c(OCCC(=O)Nc2cc(S(=O)(=O)N3CCCCC3)ccc2C)c1,-3%,-4%,i,-38%,?,1%,.,.,.
O=c1c2cccc3c2c(nn1CN1CCOCC1)-c1ccccc1-3,-13%,-17%,i,-16%,3.7µM*,-9%,3%,-9%,8.2µM*
C=CCn1c(=O)[nH]c2cc(C(=O)N3CC=C(c4ccccc4)CC3)ccc2c1=O,3%,-18%,i,-23%,-17%,-49%,.,.,.
COc1ccc(C(=O)O)cc1NC(=S)NC(=O)/C=C/c1ccc(C(C)C)cc1,6%,-5%,i,-19%,21%,-17%,.,.,.
C/C(=N\NC(=O)c1cc(-c2cccs2)nc2ccccc12)c1ccccn1,?,?,i,2.8µM*,2.1µM*,-14%,9.5µM*,-23%,1.8µM*
COc1ccccc1-c1noc(-c2ccc(NCc3cccnc3)c([N+](=O)[O-])c2)n1,-3%,-22%,i,2%,18%,-16%,.,.,.
CC(=O)c1cccc(NS(=O)(=O)c2cc(-c3onc(C)c3C)ccc2C)c1,-16%,-7%,i,0%,8.2µM*,-26%,3%,-13%,5.8µM*
COc1ccc(S(=O)(=O)n2nc(OC(=O)c3ccc(C)cc3)cc2N)cc1,-14%,0%,i,-16%,0.58µM*,-32%,-23%,5%,.
CCN1/C(=C/c2cccc[n+]2C)Sc2ccc(OC)cc21,-3%,4µM*,i,.,5.8µM*,-18%,-1%,-29%,6.5µM*
CCOC(=O)c1ccc(N2C(=O)c3n[nH]c(C)c3C2c2ccc(CC)cc2)cc1 (centres undefined),3%,?,i,-17%,0%,-84%,.,.,.
Cc1cc2c3c(c1)C(C)(c1ccccc1)CC(C)(C)N3C(=O)C21C(C#N)=C(N)OC2=C1C(=O)CC(C)(C)C2 (centres undefined),-17%,?,?,?,-81%,-109%,.,.,.
CC1CCc2c(sc(NC(=O)/C=C/c3cccs3)c2C(=O)O)C1 (centres undefined),-24%,-7%,?,4%,6.5µM*,-8%,?,?,7.3µM*
Nc1ccc(Oc2ccccc2-c2ccccc2)cc1,9%,0%,i,?,9.2µM*,18%,?,2%,8.2µM*
SMILES,A549 tox-1,TGFb SMAD3 inh,S2 tox,ATXN2 expr inh,Nrf2 inh,HepG2 viability,FLuc enzyme inh,A549 tox-2,Nrf2 ARE inh
Cc1cccc(CNC(=O)C2CCN(S(=O)(=O)c3cccc4nonc34)CC2)c1,-1%,4%,?,1%,.,1%,.,.,.
Cc1cccc(NC(=O)Cn2cc(C(=O)C3CCCCC3)c3ccccc32)c1C,-24%,?,.,.,5.8µM*,-21%,-5%,-19%,5.8µM*
COc1ccccc1-n1c(-c2ccccc2)c[n+]2c1CCc1ccccc1-2,?,13µM*,?,6.7µM*!,3.7µM*,-21%,2%,-11%,8.2µM*
Cc1ccc(NC(=O)Nc2c(C)n(C)n(-c3ccccc3)c2=O)c(Cl)c1,4%,-12%,i,0%,2%,-10%,.,.,.
COc1ccc(-n2c(-c3ccc(Br)cc3)c[n+]3c2CCC3)cc1,-13%,8%,?,?,4.6µM*,0%,1%,-1%,-36%
CCn1c(SCC(=O)N/N=C/c2ccc(C)o2)nnc1-c1ccc(C(C)(C)C)cc1,-2%,-15%,i,10%,-18%,-9%,.,.,.
Cc1cc2nc(-c3ccc[nH]c3=O)n(Cc3ccc(F)cc3)c2cc1C,-2%,22%,i,28%,-2%,0%,.,.,.
CN(C)CCCN(C(=O)c1ccc([N+](=O)[O-])o1)c1nc2cc3c(cc2s1)OCO3,?,?,i,-7%,26%,-56%,.,.,.
COc1ccc(N2CC(NC(=O)c3c(F)cccc3Cl)CC2=O)cc1OC (centres undefined),17%,-25%,i,8%,.,2%,.,.,.
CC1CCC(C(C)C)C(OC(=O)CSc2nccc(=O)[nH]2)C1 (centres undefined),15%,6%,i,4%,4%,-35%,.,.,.
Cc1cc(S(=O)(=O)NCc2ccncc2)c(C)cc1Br,-8%,?,i,-15%,4.1µM*,-54%,-1%,-4%,?
